Laboratory results as given in PubChem BioAssay (Tox21).
Values joined by “and” are separate entries in the source; they are usually repeats but may differ in a detail not shown here. Equal entries are not always repeated. Records with an inconclusive call do not appear. Active and inactive are the calls of the source. The call rests on the fitted dose curve; in most records, active means well fitted inhibition curve with a large enough effect in the repeat runs; inconclusive means weak or mixed curves; inactive means no such curve, though single readings can be large or run the other way.

The compounds below were run against Cytochrome P450 2D6 (Homo sapiens) (UniProt P10635) (assay: Cytochrome P450 Family 2 Subfamily D Member 6 (CYP2D6) small molecule antagonists: luciferase reporter qHTS assay (AID 1671196; further: nearly all actives have a fitted effect of over 50% in size)). Settings: P450-Glo CYP2D6 enzyme assay, luciferin luminescence, 1 h; series mostly up to 115 µM.
In short: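 Enzyme and proluciferin substrate were first combined with test chemical for 10 min at room temperature. Adding NADPH regeneration solution started a 1 h reaction, stopped with luciferin detection reagent and read by luminescence 20 min later.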
Potency means the concentration at half of the fitted maximal effect.

Cytochrome P450 2D6 (Homo sapiens), sequence (P10635 whole entry, looked up): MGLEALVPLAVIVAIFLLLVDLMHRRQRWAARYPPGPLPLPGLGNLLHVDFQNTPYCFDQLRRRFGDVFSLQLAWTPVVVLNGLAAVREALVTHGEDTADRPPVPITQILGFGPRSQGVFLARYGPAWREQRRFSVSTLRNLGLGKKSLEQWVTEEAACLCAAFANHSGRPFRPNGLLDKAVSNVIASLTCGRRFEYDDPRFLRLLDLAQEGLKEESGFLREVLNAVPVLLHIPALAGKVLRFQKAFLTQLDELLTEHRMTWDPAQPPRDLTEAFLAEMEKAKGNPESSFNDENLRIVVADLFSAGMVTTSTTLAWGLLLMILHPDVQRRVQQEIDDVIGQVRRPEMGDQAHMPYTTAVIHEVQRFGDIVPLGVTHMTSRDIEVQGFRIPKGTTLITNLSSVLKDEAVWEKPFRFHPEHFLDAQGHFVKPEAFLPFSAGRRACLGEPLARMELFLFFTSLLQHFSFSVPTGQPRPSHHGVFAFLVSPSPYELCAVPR

Compound	Potency
O=S1(=O)OC(c2cc(Br)c(O)c(Br)c2)(c2cc(Br)c(O)c(Br)c2)c2ccccc21	58 µM (active)
CN1C(=O)NC(=O)C(C)(C2=CCCCC2)C1=O (stereo unspecified)	inactive
ClCCCCBr	inactive
Cc1ccccc1C(=O)Nc1cccc(OC(C)C)c1	inactive
COc1ccc(-c2ccccc2)cc1NNC(=O)OC(C)C	0.83 µM (active)
Cl/C=C\Cl	inactive
O=C(O)C(F)(F)C(F)(F)C(F)(F)C(F)(F)C(F)(F)C(F)(F)C(F)(F)C(F)(F)C(F)(F)F	inactive
ClCc1cccc(Cl)c1	27.5 µM (active)
CC(C)(C)c1cc([N+](=O)[O-])cc([N+](=O)[O-])c1O	inactive
CCCCCCC#N	38.7 µM (active)
S=C=NCc1ccccc1	28.6 µM (active)
CC(C)(OO)c1ccccc1	inactive

These compounds were tested against Cytochrome P450 2C19 (Homo sapiens) (UniProt P33261) (assay: Cytochrome P450 Family 2 Subfamily C Member 19 (CYP2C19) small molecule antagonists: luciferase reporter qHTS assay (AID 1671197; further: nearly all actives have a fitted effect of over 65% in size)). Settings: P450-Glo CYP2C19 enzyme, luciferin luminescence, 1 h; series mostly up to 115 µM.
In short: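 Luminescent readout of CYP2C19 activity: luciferin product detected 20 min after adding detection reagent. Before that, compound and enzyme-substrate mix preincubated 10 min at room temperature; NADPH-regenerating system started a 1 h, 37C reaction. Ketoconazole as positive control.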

Cytochrome P450 2C19 (Homo sapiens), sequence (P33261 whole entry, looked up): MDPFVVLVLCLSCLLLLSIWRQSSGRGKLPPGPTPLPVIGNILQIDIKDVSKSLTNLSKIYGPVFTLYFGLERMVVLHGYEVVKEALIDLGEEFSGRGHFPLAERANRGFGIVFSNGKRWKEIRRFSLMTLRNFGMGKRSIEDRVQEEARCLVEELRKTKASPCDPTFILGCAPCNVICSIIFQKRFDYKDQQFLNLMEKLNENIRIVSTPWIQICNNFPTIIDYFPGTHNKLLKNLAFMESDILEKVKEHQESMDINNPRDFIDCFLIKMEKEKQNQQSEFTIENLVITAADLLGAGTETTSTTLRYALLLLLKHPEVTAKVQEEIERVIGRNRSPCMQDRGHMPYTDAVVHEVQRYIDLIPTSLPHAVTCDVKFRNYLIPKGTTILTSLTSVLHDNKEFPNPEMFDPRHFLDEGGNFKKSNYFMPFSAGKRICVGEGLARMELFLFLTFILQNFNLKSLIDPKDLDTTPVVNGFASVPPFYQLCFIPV

Compound	Potency
OC(c1ccc(Cl)cc1)(c1ccc(Cl)cc1)c1cccnc1	0.0796 µM (active)
[CH3][Sn]([CH3])([Cl])[Cl]	inactive
CC(O)(CS(=O)(=O)c1ccc(F)cc1)C(=O)Nc1ccc(C#N)c(C(F)(F)F)c1 (stereo unspecified)	3.69 µM (active)
CCCCCCCCCCOC(=O)c1ccccc1C(=O)OCCCCCCCCCC	inactive
N#Cc1ccc(Cl)cc1	inactive
CCOP(=S)(OCC)SCn1nnc2ccccc2c1=O	0.356 µM (active)
O=C(CCl)c1ccc(Cl)cc1Cl	17.8 µM (active) and 9.77 µM (active)
Sc1ccccc1Cl	inactive
CC(c1ccc(O)cc1)(c1ccc(O)cc1)c1ccc(O)cc1	28.3 µM (active)
Cc1ccccc1CCl	inactive
O=C(Nc1ccccc1)Nc1ccnc(Cl)c1	35.6 µM (active)
O=[N+]([O-])C(Br)(CO)CO	6.33 µM (active)
COc1nn(CSP(=S)(OC)OC)c(=O)s1	0.633 µM (active)
CC(=O)CCC(C)=O	inactive
COP(=S)(OC)Oc1ccc([N+](=O)[O-])cc1Cl	39.9 µM (active)
C[C@H]1CNCCc2ccc(Cl)cc21	inactive
O=C(O)C(F)(F)C(F)(F)C(F)(F)C(F)(F)C(F)(F)C(F)(F)C(F)(F)C(F)(F)C(F)(F)C(F)(F)F	inactive

Compound	Potency
c1ccc(CN2CCNCC2)cc1	inactive
O=C(Nc1ccccc1)Nc1cnns1	39.9 µM (active)
CO/C=C(/C(=O)OC)c1ccccc1COc1cccc(C(F)(F)F)n1	0.709 µM (active)
CNC(C)Cc1ccccc1OC (stereo unspecified)	inactive
CC(C)=CCOc1c2occc2cc2ccc(=O)oc12	4.36 µM (active)
O=S1(=O)OC(c2cc(Br)c(O)c(Br)c2)(c2cc(Br)c(O)c(Br)c2)c2ccccc21	73 µM (active)
CN1C(=O)NC(=O)C(C)(C2=CCCCC2)C1=O (stereo unspecified)	inactive
ClCCCCBr	inactive
Cc1ccccc1C(=O)Nc1cccc(OC(C)C)c1	7.96 µM (active)
COc1ccc(-c2ccccc2)cc1NNC(=O)OC(C)C	0.262 µM (active)
Cl/C=C\Cl	inactive
O=C(O)C(F)(F)C(F)(F)C(F)(F)C(F)(F)C(F)(F)C(F)(F)C(F)(F)C(F)(F)C(F)(F)F	inactive
ClCc1cccc(Cl)c1	inactive
CC(C)(C)c1cc([N+](=O)[O-])cc([N+](=O)[O-])c1O	56.2 µM (active)
CCCCCCC#N	68.8 µM (active)
S=C=NCc1ccccc1	5.08 µM (active)
CC(C)(OO)c1ccccc1	35.6 µM (active)
